Experimental data: PubChem BioAssay (EPA / NIEHS)
Records with an inconclusive call do not appear. The source made the active and inactive calls. The calls were made as follows, unless noted: active = hit-call score of the fitted dose curve at least 0.9, where 1 is the maximum; inactive = score below 0.9.

Legend:
[1] = molecular target: Glucocorticoid receptor (Homo sapiens) (UniProt P04150); experiment: ATG_GR_TRANS: Attagene TRANS-FACTORIAL HepG2 Assay for human Glucocorticoid Receptor (GR) (AID 2282978; active = hit-call score of the fitted dose curve at least 0.9, where 1 is the maximum;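 also: activators score as hits since higher reporter transcript over DMSO is fitted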); settings: HepG2 Attagene TRANS GR reporter, mRNA transcription
Procedure, shortened: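 Transiently transfected HepG2 cells express chimeric NR-GAL4 proteins acting on GAL4-UAS reporter units. Compounds are applied for 24 h. mRNA induction over DMSO is measured by capillary electrophoresis.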

[2] = molecular target: Bile acid receptor (Homo sapiens) (UniProt Q96RI1); experiment: ATG_FXR_TRANS: Attagene TRANS-FACTORIAL HepG2 Assay for Farnesoid X Receptor (FXR) (AID 2282979; active = hit-call score of the fitted dose curve at least 0.9, where 1 is the maximum;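 also: hits raise reporter mRNA above DMSO so AC50 marks FXR activation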); settings: HepG2 Attagene TRANS FXR-GAL4 reporter transcription
Procedure, shortened: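 HepG2 cells transiently transfected with reporter constructs in which a chimeric FXR-GAL4 protein drives a GAL4-UAS reporter; 24 h compound exposure. Reporter mRNA measured by RT-PCR, FAM labelling, HpaI digestion and capillary electrophoresis; gain-of-signal versus DMSO.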

[3] = molecular target: Oxysterols receptor LXR-alpha (Homo sapiens) (UniProt Q13133); experiment: ATG_LXRa_TRANS: Attagene TRANS-FACTORIAL HepG2 Assay for human Liver X Receptor alpha (LXRa) (AID 2282980; active = hit-call score of the fitted dose curve at least 0.9, where 1 is the maximum); settings: HepG2 Attagene TRANS reporter, LXRa transactivation
Procedure, shortened: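 HepG2 cells were transiently transfected with multiplexed reporter units driven by chimeric LXRa–GAL4 fusion proteins, then dosed for 24 h. Reporter mRNA was quantified by RT-PCR, fluorescent labelling and capillary electrophoresis; gain of signal fitted against DMSO baseline.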

[4] = molecular target: Oxysterols receptor LXR-beta (Homo sapiens) (UniProt P55055); experiment: ATG_LXRb_TRANS: Attagene TRANS-FACTORIAL HepG2 Assay for human Liver X Receptor beta (LXRb) (AID 2282981; active = hit-call score of the fitted dose curve at least 0.9, where 1 is the maximum); settings: HepG2 Attagene TRANS GAL4-LXRb reporter, mRNA
Procedure, shortened: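 HepG2 cells transiently transfected with multiple reporter transcription units carrying chimeric NR-Gal4 proteins acting on GAL4-UAS reporters; compound exposure 24 h. Reporter mRNA quantified by RT-PCR, 6-FAM labelling, HpaI digestion and capillary electrophoresis; gain of signal versus DMSO.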

[5] = ATG_M_06_TRANS: Attagene TRANS-FACTORIAL HepG2 Assay for M06 Transcription Factor (Internal Marker) (AID 2282983; active = hit-call score of the fitted dose curve at least 0.9, where 1 is the maximum); settings: HepG2 Attagene TRANS M06 internal marker reporter
Procedure, shortened: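 HepG2 cells transiently transfected with multiplexed GAL4-UAS reporter transcription units; after 24 h compound exposure, reporter mRNA measured by RT-PCR, FAM-labelled primer extension, HpaI digestion and capillary electrophoresis. Gain-of-signal fitted versus DMSO baseline; background control readout.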

[6] = molecular target: Nuclear receptor subfamily 4 group A member 2 (Homo sapiens) (UniProt P43354); experiment: ATG_NURR1_TRANS: Attagene TRANS-FACTORIAL HepG2 Assay for human Nuclear Receptor Related Protein 1 (NURR1) (AID 2282985; active = hit-call score of the fitted dose curve at least 0.9, where 1 is the maximum); settings: HepG2 Attagene TRANS reporter, mRNA readout
Procedure, shortened: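 HepG2 cells transiently transfected with GAL4-UAS reporter units and chimeric NR-Gal4 constructs; chemical exposure 24 h. Reporter mRNA quantified by RT-PCR, fluorescent labelling and capillary electrophoresis; gain of signal fitted relative to DMSO baseline.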

[7] = molecular target: Transcriptional activator Myb (Homo sapiens) (UniProt P10242); experiment: ATG_Myb_CIS: Attagene CIS-FACTORIAL HepG2 Assay for human Myeloblastosis (Myb) Proto-Oncogene Transcription Factor (AID 2282986); settings: HepG2 Attagene CIS-FACTORIAL Myb reporter transcription; actives raise or lower the signal
Procedure, shortened: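 Using HepG2 liver cells bearing transiently transfected cis-promoter reporter constructs, the assay measures induction or loss of reporter mRNA after 24 hours of dosing. Detection used fluorescently labeled RT-PCR products separated by capillary electrophoresis.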

[8] = molecular target: Nuclear respiratory factor 1 (Homo sapiens) (UniProt Q16656); experiment: ATG_NRF1_CIS: Attagene CIS-FACTORIAL HepG2 Assay for human Nuclear Respiratory Factor 1 (NRF1) Orphan Gene (AID 2282987); settings: HepG2 NRF1 cis-element reporter, Attagene multiplex; actives raise or lower the signal
Procedure, shortened: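 Reporter mRNA induction or loss in HepG2 cells after 24 h dosing; cis-regulated reporter constructs report endogenous transcription-factor activity. Quantified by RT-PCR/capillary electrophoresis fluorescence, DMSO-referenced.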

[9] = ATG_NFI_CIS: Attagene CIS-FACTORIAL HepG2 Assay for human Nuclear Factor I (NFI) (AID 2282989); settings: HepG2 cis-regulatory reporter, NFI response element transcription; actives raise or lower the signal
Procedure, shortened: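 Reporter transcripts were measured by RT-PCR with fluorescent primer extension and capillary electrophoresis 24 h post-treatment. HepG2 cells carried transiently transfected cis-regulated reporter constructs reporting endogenous factor activity; gain or loss fitted against DMSO baseline.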

[10] = molecular target: Myc proto-oncogene protein (Homo sapiens) (UniProt P01106); experiment: ATG_Myc_CIS: Attagene CIS-FACTORIAL HepG2 Assay for human Myelocytomatosis (Myc) Proto-Oncogene Transcription Factor (AID 2282990); settings: HepG2, Attagene cis-reporter transcription factor activity; actives raise or lower the signal
Procedure, shortened: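 Multiplexed cis-reporter transcription in HepG2 cells after 24 h chemical treatment. Reporter mRNA measured by RT-PCR and capillary electrophoresis fluorescence; activity fitted bidirectionally against DMSO control.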

[11] = ATG_NRF2_ARE_CIS: Attagene CIS-FACTORIAL HepG2 Assay for human Nuclear Factor Erythroid 2 Related Factor 2 (NFR2) response to Antioxidant Response Elements (ARE) (AID 2282992); settings: HepG2 Attagene ARE/NRF2 reporter, transcription factor activity; actives raise or lower the signal
Procedure, shortened: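 Multiplexed reporter mRNA profiling in HepG2 after a 24 h chemical exposure. Curves fitted in both directions relative to DMSO negative control.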

[12] = ATG_Oct_MLP_CIS: Attagene CIS-FACTORIAL HepG2 Assay for human Octamer-Binding Transcription Factor (Oct) (AID 2282993); settings: HepG2 Attagene cis-factorial Oct reporter, mRNA; actives raise or lower the signal
Procedure, shortened: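 Readout is reporter transcript level from RT-PCR with fluorescent primer extension and capillary electrophoresis, fitted in both directions against DMSO. Transfected HepG2 reporter units report endogenous factor activity after 24 h dosing.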

[13] = molecular target: Cellular tumor antigen p53 (Homo sapiens) (UniProt P04637); experiment: ATG_p53_CIS: Attagene CIS-FACTORIAL HepG2 Assay for human p53 Transcription Factor (AID 2282994); settings: HepG2 p53 cis-element reporter, Attagene mRNA; actives raise or lower the signal
Procedure, shortened: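 Multiplexed reporter mRNA assay in human HepG2 liver cells; cis-regulated units report endogenous factor activity. Values come from bidirectional curve fitting against DMSO negative control after 24 h treatment.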

[14] = molecular target: Hepatocyte nuclear factor 4-alpha (Homo sapiens) (UniProt P41235); experiment: ATG_HNF4a_TRANS: Attagene TRANS-FACTORIAL HepG2 Assay for human Hepatocyte Nuclear Factor 4 alpha (HNF4a) (AID 2282982; active = hit-call score of the fitted dose curve at least 0.9, where 1 is the maximum); settings: HepG2 HNF4a transactivation reporter, mRNA readout
Procedure, shortened: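 HepG2 cells transiently transfected with multiplexed GAL4-UAS reporter units responsive to chimeric NR-GAL4 proteins; compound exposure 24 h. Reporter mRNA quantified by RT-PCR, 6-FAM labelling, HpaI digestion and capillary electrophoresis; gain of signal versus DMSO baseline.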

[15] = ATG_M_32_TRANS: Attagene TRANS-FACTORIAL HepG2 Assay for M32 Transcription Factor (Internal Marker) (AID 2282984; active = hit-call score of the fitted dose curve at least 0.9, where 1 is the maximum); settings: HepG2 Attagene TRANS M32 internal marker reporter
Procedure, shortened: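 HepG2 cells transiently transfected with multiple GAL4-UAS reporter transcription units, dosed for 24 hours; reporter mRNA quantified by RT-PCR, 6-FAM primer extension, HpaI digestion and capillary electrophoresis. Gain-of-signal fitted versus DMSO baseline; internal background-control marker.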

[16] = ATG_NF_kB_CIS: Attagene CIS-FACTORIAL HepG2 Assay for human Nuclear Factor Kappa B (NF-kB) (AID 2282991); settings: HepG2 Attagene cis-factorial NF-kB reporter mRNA; actives raise or lower the signal
Procedure, shortened: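 DMSO served as negative control and baseline for bidirectional curve fitting. Transiently transfected HepG2 cells were dosed for 24 h, then reporter transcripts were measured by RT-PCR with capillary electrophoresis detection.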

[17] = molecular target: Estrogen-related receptor gamma (Homo sapiens) (UniProt P62508); experiment: ATG_ERRg_TRANS: Attagene TRANS-FACTORIAL HepG2 Assay for human Estrogen-Related Receptor gamma (ERRg) (AID 2282977; active = hit-call score of the fitted dose curve at least 0.9, where 1 is the maximum;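 also: hits increase reporter signal over DMSO so potencies reflect activators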); settings: HepG2 Attagene TRANS reporter, ERRg transactivation
Procedure, shortened: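 HepG2 cells transiently transfected with multiplexed GAL4-UAS reporter units and chimeric NR-Gal4 constructs were exposed to test chemicals for 24 h. Reporter mRNA was measured by RT-PCR, 6-FAM primer extension, HpaI digestion and capillary electrophoresis; gain-of-signal versus DMSO.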

[18] = BSK_3C_TissueFactor: BioMAP Diversity Plus: 3C Assay for Tissue Factor Biomarker Activity (AID 2282997); settings: BioMAP 3C HUVEC, tissue factor biomarker readout; actives raise or lower the signal
Procedure, shortened: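 Primary human umbilical vein endothelial cells in the 3C system were exposed to test chemical for 24 h, then Tissue Factor measured by ELISA. Activity was fitted bidirectionally against DMSO as negative control and baseline.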

[19] = BSK_3C_uPAR: BioMAP Diversity Plus: 3C Assay for Urokinase-type plasminogen activator receptor (uPAR) Biomarker Activity (AID 2282998); settings: BioMAP 3C HUVEC, uPAR biomarker ELISA; actives raise or lower the signal
Procedure, shortened: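 Cell-surface uPAR on HUVEC (3C system) read by ELISA at 24 h post-treatment, with DMSO as baseline and fitting in both directions. Parallel cultures stained with SRB to flag overt cytotoxicity.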

[20] = BSK_3C_VCAM1: BioMAP Diversity Plus: 3C Assay for Vascular cell adhesion molecule 1 (VCAM1) Biomarker Activity (AID 2282999); settings: BioMAP 3C HUVEC, VCAM1 ELISA, cytokine-stimulated; actives raise or lower the signal
Procedure, shortened: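 Human umbilical vein endothelial cells were dosed with compound for 24 h, after which cell-surface VCAM-1 was quantified by ELISA. Bidirectional curve fitting used DMSO as negative control and activity baseline.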

Measured: AC50

Hepatocyte nuclear factor 4-alpha (Homo sapiens), sequence (P41235 whole entry, looked up, the tested form may be a part): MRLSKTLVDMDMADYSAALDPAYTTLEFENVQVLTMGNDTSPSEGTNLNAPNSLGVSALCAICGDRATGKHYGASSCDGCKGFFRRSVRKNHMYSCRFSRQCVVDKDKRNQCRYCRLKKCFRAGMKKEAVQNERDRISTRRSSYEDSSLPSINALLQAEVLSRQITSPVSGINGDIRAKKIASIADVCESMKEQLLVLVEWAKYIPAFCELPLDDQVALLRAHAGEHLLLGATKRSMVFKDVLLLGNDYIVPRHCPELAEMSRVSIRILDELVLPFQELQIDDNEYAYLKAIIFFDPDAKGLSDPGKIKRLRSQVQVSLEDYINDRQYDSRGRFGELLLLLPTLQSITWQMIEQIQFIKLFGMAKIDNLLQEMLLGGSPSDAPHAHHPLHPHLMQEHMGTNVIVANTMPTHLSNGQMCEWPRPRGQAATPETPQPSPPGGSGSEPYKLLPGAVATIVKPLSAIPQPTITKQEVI
Bile acid receptor (Homo sapiens), sequence (Q96RI1 whole entry, looked up, the tested form may be a part): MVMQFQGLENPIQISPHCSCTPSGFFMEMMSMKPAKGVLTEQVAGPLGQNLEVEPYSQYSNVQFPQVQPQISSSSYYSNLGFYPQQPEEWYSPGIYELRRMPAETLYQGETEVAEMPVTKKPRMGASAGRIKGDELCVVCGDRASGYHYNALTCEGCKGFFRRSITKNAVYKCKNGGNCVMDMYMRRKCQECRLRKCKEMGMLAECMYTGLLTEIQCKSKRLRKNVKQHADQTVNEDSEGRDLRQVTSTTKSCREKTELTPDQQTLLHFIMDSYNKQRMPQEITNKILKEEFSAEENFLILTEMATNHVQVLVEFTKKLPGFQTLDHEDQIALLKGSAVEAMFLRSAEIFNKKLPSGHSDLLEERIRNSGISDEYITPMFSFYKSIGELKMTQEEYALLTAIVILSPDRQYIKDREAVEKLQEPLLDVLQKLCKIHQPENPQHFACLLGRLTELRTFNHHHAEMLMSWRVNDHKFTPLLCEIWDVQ
Nuclear receptor subfamily 4 group A member 2 (Homo sapiens), sequence (P43354 whole entry, looked up, the tested form may be a part): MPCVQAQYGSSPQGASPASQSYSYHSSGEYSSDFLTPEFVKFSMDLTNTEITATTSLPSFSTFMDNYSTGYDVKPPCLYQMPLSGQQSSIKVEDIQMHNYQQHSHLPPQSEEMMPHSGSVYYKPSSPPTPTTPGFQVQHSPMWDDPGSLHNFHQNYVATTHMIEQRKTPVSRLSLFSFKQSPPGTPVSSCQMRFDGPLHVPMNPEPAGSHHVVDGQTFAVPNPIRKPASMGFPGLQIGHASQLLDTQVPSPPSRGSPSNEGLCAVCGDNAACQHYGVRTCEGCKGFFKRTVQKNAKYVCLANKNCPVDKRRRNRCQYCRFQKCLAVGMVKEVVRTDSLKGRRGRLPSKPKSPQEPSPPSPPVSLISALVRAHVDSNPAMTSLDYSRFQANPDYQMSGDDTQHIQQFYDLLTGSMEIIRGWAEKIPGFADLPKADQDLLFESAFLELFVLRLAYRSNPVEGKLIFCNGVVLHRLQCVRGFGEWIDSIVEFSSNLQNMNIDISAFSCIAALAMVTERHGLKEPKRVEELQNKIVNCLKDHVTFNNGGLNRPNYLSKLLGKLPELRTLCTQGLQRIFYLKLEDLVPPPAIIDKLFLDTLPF
Transcriptional activator Myb (Homo sapiens), sequence (P10242 whole entry, looked up): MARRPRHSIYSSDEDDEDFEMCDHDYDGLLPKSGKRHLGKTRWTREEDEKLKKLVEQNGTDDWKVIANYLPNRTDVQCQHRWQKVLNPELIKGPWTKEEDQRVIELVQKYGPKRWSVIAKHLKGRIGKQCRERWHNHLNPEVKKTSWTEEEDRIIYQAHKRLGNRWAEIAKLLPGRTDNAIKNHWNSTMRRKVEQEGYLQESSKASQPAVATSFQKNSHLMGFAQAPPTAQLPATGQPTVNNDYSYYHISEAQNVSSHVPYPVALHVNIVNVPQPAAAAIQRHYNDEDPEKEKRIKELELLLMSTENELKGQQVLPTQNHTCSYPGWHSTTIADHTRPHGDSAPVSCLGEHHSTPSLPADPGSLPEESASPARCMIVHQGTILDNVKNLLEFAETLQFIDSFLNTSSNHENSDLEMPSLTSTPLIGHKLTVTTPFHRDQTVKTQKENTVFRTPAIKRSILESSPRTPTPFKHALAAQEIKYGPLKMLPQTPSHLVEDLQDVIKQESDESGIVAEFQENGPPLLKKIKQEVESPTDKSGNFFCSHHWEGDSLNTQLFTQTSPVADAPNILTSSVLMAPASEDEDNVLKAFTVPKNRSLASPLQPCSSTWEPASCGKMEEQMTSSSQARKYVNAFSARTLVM
Estrogen-related receptor gamma (Homo sapiens), sequence (P62508 whole entry, looked up, the tested form may be a part): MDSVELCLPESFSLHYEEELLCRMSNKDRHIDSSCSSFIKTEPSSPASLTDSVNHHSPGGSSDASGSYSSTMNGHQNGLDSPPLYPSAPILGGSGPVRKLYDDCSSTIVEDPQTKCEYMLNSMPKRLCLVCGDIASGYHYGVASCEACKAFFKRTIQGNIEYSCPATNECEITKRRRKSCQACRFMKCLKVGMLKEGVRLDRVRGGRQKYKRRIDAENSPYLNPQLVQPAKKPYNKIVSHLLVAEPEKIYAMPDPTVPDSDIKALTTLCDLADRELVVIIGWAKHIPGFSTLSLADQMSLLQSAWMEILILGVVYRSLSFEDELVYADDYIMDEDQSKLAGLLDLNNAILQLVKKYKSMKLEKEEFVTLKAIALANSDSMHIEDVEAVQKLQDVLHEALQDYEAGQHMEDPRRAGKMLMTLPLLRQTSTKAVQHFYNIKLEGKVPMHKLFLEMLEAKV
Glucocorticoid receptor (Homo sapiens), sequence (P04150 whole entry, looked up, the tested form may be a part): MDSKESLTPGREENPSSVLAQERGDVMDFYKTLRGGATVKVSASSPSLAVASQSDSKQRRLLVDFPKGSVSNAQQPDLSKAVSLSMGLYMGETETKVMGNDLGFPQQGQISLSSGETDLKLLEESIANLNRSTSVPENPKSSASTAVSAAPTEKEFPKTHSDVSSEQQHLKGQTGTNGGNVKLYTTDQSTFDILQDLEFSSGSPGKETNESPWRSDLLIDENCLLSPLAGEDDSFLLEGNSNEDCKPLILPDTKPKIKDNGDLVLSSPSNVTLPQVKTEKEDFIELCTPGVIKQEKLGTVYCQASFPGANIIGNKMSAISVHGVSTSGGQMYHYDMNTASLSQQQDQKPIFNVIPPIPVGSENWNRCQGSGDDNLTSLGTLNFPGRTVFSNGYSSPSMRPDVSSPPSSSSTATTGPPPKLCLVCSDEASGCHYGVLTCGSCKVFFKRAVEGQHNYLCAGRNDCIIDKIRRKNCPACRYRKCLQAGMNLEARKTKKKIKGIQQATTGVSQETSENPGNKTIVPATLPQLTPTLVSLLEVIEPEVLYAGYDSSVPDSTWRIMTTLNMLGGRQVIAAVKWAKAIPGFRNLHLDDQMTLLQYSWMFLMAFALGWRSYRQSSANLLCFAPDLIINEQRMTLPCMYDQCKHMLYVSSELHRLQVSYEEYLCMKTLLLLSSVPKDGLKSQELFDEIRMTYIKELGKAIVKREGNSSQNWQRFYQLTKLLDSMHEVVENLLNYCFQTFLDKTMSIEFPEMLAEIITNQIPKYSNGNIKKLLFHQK
Cellular tumor antigen p53 (Homo sapiens), sequence (P04637 whole entry, looked up): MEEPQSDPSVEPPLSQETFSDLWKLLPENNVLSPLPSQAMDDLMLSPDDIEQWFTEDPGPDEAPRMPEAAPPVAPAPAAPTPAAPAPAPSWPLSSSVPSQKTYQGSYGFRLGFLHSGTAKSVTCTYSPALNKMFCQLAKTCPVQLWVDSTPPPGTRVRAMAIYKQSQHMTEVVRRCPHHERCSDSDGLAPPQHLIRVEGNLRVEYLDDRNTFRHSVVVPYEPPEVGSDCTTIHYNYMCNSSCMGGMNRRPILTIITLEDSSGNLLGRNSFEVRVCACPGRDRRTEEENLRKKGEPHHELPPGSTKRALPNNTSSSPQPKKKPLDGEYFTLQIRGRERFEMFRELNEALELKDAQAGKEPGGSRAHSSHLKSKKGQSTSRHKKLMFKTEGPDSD
Oxysterols receptor LXR-alpha (Homo sapiens), sequence (Q13133 whole entry, looked up, the tested form may be a part): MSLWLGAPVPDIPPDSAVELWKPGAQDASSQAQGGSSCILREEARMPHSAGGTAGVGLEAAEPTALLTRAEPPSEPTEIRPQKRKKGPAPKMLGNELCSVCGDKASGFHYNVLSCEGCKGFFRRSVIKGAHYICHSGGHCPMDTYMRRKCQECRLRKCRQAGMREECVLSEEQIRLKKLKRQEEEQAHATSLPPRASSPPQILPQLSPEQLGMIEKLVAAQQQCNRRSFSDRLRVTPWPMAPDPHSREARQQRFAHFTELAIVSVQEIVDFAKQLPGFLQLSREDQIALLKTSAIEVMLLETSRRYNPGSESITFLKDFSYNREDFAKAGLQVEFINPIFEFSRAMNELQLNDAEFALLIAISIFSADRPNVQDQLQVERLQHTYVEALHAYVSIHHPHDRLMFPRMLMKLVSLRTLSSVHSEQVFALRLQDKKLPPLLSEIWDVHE
Myc proto-oncogene protein (Homo sapiens), sequence (P01106 whole entry, looked up): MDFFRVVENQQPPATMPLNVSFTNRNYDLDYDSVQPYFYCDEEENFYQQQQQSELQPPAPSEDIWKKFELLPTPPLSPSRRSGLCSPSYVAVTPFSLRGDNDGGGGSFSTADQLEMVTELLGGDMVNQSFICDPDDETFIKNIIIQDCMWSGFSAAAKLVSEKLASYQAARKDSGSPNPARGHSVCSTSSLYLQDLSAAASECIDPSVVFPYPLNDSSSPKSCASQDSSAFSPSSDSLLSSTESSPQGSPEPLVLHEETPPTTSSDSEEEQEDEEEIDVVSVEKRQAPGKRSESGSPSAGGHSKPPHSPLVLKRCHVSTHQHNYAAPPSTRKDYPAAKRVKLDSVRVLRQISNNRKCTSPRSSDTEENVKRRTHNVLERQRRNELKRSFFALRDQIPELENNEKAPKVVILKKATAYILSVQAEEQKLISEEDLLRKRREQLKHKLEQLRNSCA

CCCCCCCC(=O)OCC(COC(=O)CCCCCCC)OC(=O)CCCCCCC
not listed: [14] | [15] | [16] | [17] | [18] | [19] | [20]
inactive: all other assays above

c1ccc(-c2nc3ccccc3[nH]2)cc1
active: [10] 26.1 µM
not listed: [12] | [17] | [18] | [19] | [20]
inactive: all other assays above

CCc1cccc(CC)c1
not listed: [4] | [6] | [14] | [15] | [17] | [18] | [19] | [20]
inactive: all other assays above

C=C(C)C(=O)OCC(O)COc1ccc(C(C)(C)c2ccc(OCC(O)COC(=O)C(=C)C)cc2)cc1 (configuration not stated)
inactive: [17] | [14] | [15] | [9] | [10] | [16] | [13]
active: [6] 27.4 µM | [7] 158 µM | [8] 130 µM | [11] 26.5 µM | [12] 17.8 µM

CC(C)c1ccc2ncccc2c1
inactive: [17] | [2] | [5] | [7] | [8] | [9] | [10] | [16] | [12]
active: [11] 64.6 µM

CC1(C)[C@@H]2CC[C@@]1(C)C(=O)C2
inactive: [17] | [6] | [7] | [8] | [9] | [10] | [16] | [11] | [12] | [13]

CCc1cccc(C)c1N(C(=O)CS(=O)(=O)O)C(C)COC (configuration not stated)
not listed: [4] | [15] | [17]
inactive: all other assays above

COC(=O)c1ccc(C(=O)OC)c(C(=O)OC)c1
not listed: [1] | [2] | [13] | [18] | [19] | [20]
inactive: all other assays above

C/C=C/C=C/CCCCCCCO
active: [15] 100 µM | [11] 45.6 µM
not listed: [5] | [17] | [18] | [19] | [20]
inactive: all other assays above

CC(C)=CCl
not listed: [3] | [15] | [17] | [18] | [19] | [20]
inactive: all other assays above
